In PubChem BioAssay AID504339 (National Center for Advancing Translational Sciences (NCATS), 2011):
The campaign covered roughly 390,000 compounds. About 17,000 (4.4%) were called active. About 8% were inconclusive and are not listed. Calls follow the shape of the dose curve; as a rule, active = well fitted inhibition curve with a large enough effect; inconclusive = small, poorly fitted or top-dose-only effect; inactive = no such curve, though single readings can be large or run the other way. For the sample, actives were picked, then their nearest neighbours and some compounds at random.

target: Lysine-specific demethylase 4A (Homo sapiens) (UniProt O75164); assay: qHTS Assay for Inhibitors of JMJD2A-Tudor Domain; conditions: AlphaScreen JMJD2A-Tudor / H3K4me3 peptide binding; series mostly up to 114 µM; activity change, negative = inhibition: at the top concentration; also: nearly all actives have a fitted effect of over 50% in size
% is scaled to controls: 0 for no effect and ±100 for the full control effect; potency is read from the fitted curve at half-maximal effect.

Sequence of Lysine-specific demethylase 4A (Homo sapiens) (O75164 whole entry, looked up, the tested form may be a part): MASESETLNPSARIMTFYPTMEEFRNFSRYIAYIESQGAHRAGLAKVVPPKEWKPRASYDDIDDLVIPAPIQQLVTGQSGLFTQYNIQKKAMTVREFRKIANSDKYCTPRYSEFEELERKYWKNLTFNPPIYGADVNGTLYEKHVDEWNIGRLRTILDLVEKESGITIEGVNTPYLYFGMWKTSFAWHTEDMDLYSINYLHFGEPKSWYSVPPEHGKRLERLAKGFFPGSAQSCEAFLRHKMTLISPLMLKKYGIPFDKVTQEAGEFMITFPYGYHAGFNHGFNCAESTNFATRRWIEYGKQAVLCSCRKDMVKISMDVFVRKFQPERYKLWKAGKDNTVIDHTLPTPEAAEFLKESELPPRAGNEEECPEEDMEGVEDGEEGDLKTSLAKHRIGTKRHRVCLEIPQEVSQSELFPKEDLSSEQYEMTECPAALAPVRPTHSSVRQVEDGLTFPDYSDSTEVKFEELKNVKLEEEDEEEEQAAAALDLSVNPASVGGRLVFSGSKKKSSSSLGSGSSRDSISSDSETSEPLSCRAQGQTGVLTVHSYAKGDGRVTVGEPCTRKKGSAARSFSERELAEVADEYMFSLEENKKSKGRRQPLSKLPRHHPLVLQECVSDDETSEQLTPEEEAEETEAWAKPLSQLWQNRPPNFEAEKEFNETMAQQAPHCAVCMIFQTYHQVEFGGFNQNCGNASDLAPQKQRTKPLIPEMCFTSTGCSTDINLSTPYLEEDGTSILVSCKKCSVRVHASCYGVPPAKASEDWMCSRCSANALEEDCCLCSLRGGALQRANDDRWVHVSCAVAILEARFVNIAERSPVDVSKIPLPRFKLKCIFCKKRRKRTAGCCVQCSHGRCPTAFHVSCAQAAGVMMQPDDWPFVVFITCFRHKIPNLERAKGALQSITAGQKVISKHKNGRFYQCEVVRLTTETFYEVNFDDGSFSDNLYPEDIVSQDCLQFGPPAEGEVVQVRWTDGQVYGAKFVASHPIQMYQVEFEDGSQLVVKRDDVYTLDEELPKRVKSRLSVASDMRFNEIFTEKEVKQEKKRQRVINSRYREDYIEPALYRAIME

| SMILES | activity change, negative = inhibition | Potency |
| --- | --- | --- |
| CC1(C)N=C(SCc2ccccc2Cl)c2ccccc2N1 | 185% (inactive) |  |
| COc1ccccc1-n1c(-c2ccc(C)cc2)cn2c3c(=O)n(C)c(=O)n(C)c3nc12 | -27.4% (inactive) |  |
| CCOC(=O)c1c(C)oc2nc(C)nc(Nc3ccc(CC)cc3)c12 | 2.91% (inactive) |  |
| O=C(O)c1cccc2c1C(=O)N(C1CCCCC1)C2 | -27.1% (inactive) |  |
| CC1=NNC(=O)C1CCC(=O)N/N=C(\C)c1ccc(Cl)cc1 (stereo not given) | -9.51% (inactive) |  |
| S=c1[nH]nc(-c2cccs2)n1/N=C/c1cccs1 |  | 10 µM (active) |
| CC(=O)Nc1cc(C(=O)NCc2ccc(F)cc2Cl)ccc1Sc1ccc(Cl)cc1 | -17.1% (inactive) |  |
| N#Cc1c(C(F)(F)F)cc(-c2ccc(Cl)cc2)nc1SCC(=O)O | -19.7% (inactive) |  |
| O=C(c1cc(-c2ccc(Cl)cc2)on1)N1CCN(c2ccccc2)CC1 | -7.59% (inactive) |  |
| COc1ccc(-c2c(C)nn3c(N4CCC(C(=O)NCCC(C)C)CC4)cc(C)nc23)cc1OC | 0.337% (inactive) |  |
| CCOC(=O)c1c(NC(=O)c2cc(CC)on2)sc(C(C)=O)c1C | 4.78% (inactive) |  |
| CCc1nc2onc(C)c2c(=O)n1CC(=O)O | -23.5% (inactive) |  |
| CC1CCCCN1CC(=O)N1CCCc2c1c(=O)oc1ccc(OCc3ccccc3)cc21 (stereo not given) | -29.8% (inactive) |  |
| COc1ccc(NC(=O)[C@H](NC(=O)[C@@H]2Cc3ccccc3CN2)c2ccccc2)cc1 | -9.09% (inactive) |  |
| CC(C)c1ccc(Cc2nnc(NCCCO)[nH]c2=O)cc1 | -11.2% (inactive) |  |
| Cc1ccc(Cc2nc3ccccc3nc2SCC(=O)Nc2cccc(C(F)(F)F)c2)cc1 | -13% (inactive) |  |
| COc1ccc(NC(=O)C2CCN(c3ccc(Sc4ccc(C)cc4)nn3)CC2)c(OC)c1 | -17.4% (inactive) |  |
| CCN(CC)CCOCCOc1ccc(Cl)c2ccccc12 |  | 25.1 µM (active) |
| O=C(Cn1ncc(N2CCCC2)c(Br)c1=O)c1ccc(Cl)cc1 | -11.7% (inactive) |  |
| COc1ccc(-n2c(=O)[nH]c3cc(C(=O)NCCc4ccc(OC)c(OC)c4)ccc3c2=O)c(OC)c1 | 4.2% (inactive) |  |
| CCCc1cc(=S)n2c([nH]c3ccccc32)c1C#N |  | 25.1 µM (active) |
| CCC(=O)NNc1cc(=O)c2c(=O)n(C)c(=O)n(C)c2[nH]1 | -10.3% (inactive) |  |
| Cc1cc(C)cc(NC(=O)Cn2c(=O)c3ccccc3n3nncc23)c1 | -25.2% (inactive) |  |
| COc1ccc(CCNC2=C(Cl)C(=O)N(Cc3ccccc3)C2=O)cc1OC | 56.2% (inactive) |  |
| COC(=O)c1ccc(/C=N/NC(=O)C(=O)N2CCCCCC2)cc1 | 7.78% (inactive) |  |

| SMILES | activity change, negative = inhibition | Potency |
| --- | --- | --- |
| COc1cccc(C(=O)NC2CCN(C#N)CC2)c1 | -17.8% (inactive) |  |
| COc1ccc(Cn2c(=O)[nH]c3cc(C(=O)N4CCN(C(=O)c5ccco5)CC4)ccc3c2=O)cc1 | -15.6% (inactive) |  |
| O=C(CCc1n[nH]c(=O)[nH]c1=O)N/N=C/c1ccc(Br)o1 | -13.1% (inactive) |  |
| O=[N+]([O-])c1ccccc1/C=C/CN1CCC(O)CC1 |  | 8.91 µM (active) |
| Cc1ccc(CNCc2ccc3c(c2)OCO3)c(C)c1 |  | 39.8 µM (active) |
| COc1ccccc1Nc1c2c(nc3ccc(NC(=O)/C=C/c4cc(OC)c(OC)c(OC)c4)cc13)CCCC2 |  | 15.8 µM (active) |
| Cc1ccc(-c2noc(-c3nnn(-c4cccc(C(F)(F)F)c4)c3N)n2)cc1 | -19% (inactive) |  |
| CCOc1cccc(/C=N/NC(=S)NCCN2CCOCC2)c1O |  | 56.2 µM (active) |
| COc1cccc(CNC(=O)C(NS(=O)(=O)c2ccc3nc(C)sc3c2)C(C)C)c1 (stereo not given) | 2.32% (inactive) |  |
| CCCn1c2ccccc2c2cnn(CC(=O)NCCCOC(C)C)c(=O)c21 | -8.91% (inactive) |  |
| COc1ccc(Cn2cc(C(=O)c3ccc(C)cc3)c(=O)c3cc(OC)c(OC)cc32)cc1 | -31.3% (inactive) |  |
| CC(C)(C)c1ccc(C(=O)NCC(c2ccco2)S(=O)(=O)c2ccc(F)cc2)cc1 (stereo not given) | -9.42% (inactive) |  |
| O=C(c1ccc(Cl)cc1)c1ccc(OCC(O)CN2CCCCC2)cc1 (stereo not given) | -4.4% (inactive) |  |
| COc1ccc(OC)c(CNC(=O)Cn2nc(C)c3c(C)n(-c4ccc(C)cc4)nc3c2=O)c1 |  | 35.5 µM (active) |
| Cc1cccc(N2CCN(C3=C(c4ccccc4)C(=O)c4ccccc43)CC2)c1C |  | 5.62 µM (active) |
| Cc1ccc(NC(=O)C2CC2)cc1S(=O)(=O)N1CCOCC1 | -17.9% (inactive) |  |
| O=C(Cc1ccccc1)NNC(=O)C1CCN(c2ncccn2)CC1 | 2.84% (inactive) |  |
| Cc1csc2nc(COC(=O)c3ccc(NC(=O)COc4ccccc4F)cc3)cc(=O)n12 | 8.61% (inactive) |  |
| CCc1ccc(NC(=O)CN2C(=O)C(c3ccccc3)=NC23CCCCCC3)cc1 | -9.73% (inactive) |  |
| COC(=O)C1=C(C)N(c2ccc(Br)cc2)C(=O)/C1=C\c1ccco1 |  | 17.8 µM (active) |
| O=C(NC1CC(=O)N(c2ccc(F)cc2)C1)c1ccc(S(=O)(=O)N2CCCC2)cc1 (stereo not given) | -5.52% (inactive) |  |
| O=C(COC(=O)C1CCCO1)Nc1nc(-c2ccc(F)cc2)cs1 (stereo not given) | -6.9% (inactive) |  |
| Cc1ccc(Cl)cc1N1CCN(C(=O)C2CCC(CNS(=O)(=O)c3cccs3)CC2)CC1 (stereo not given) | -20.2% (inactive) |  |
| O=C(Nc1ncccc1O)c1ccc(C(=O)c2ccccc2)cc1 | -15.8% (inactive) |  |
| Cc1ccc(NC(=S)Nc2ncccc2C)c(C)c1 |  | 56.2 µM (active) |
